Source: PubChem BioAssay (National Center for Advancing Translational Sciences (NCATS))
HT1080 IDH1KD tx: HT-1080 IDH1 knockdown cell toxicity (counter line); HT-1080 IDH1 knockdown viability, ATP luminescence, 48 h; Potency, µM (titrated, usually from 46.1 µM), most hits filed as cytotoxic; 360,000 compounds, 2% hits
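After a 2 h attachment period, IDH1KD HT-1080 cells took pin-transferred compound for 48 h at 37 °C; ATP-based luminescence after 10 min room-temperature reagent incubation reported viability.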
SW480 rereplic: DNA re-replication induction in SW480 cells. SW480 DNA re-replication, Hoechst DNA content imaging, 48 h. Potency, µM (titrated, usually from 46.1 µM), actives largely listed as activators. 340,000 compounds, 1.8% hits. AID 624297; note: nearly all actives have a fitted effect of over 55% in size
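Quantitative HTS format with DMSO vehicle controls; 48 hr drug incubation at 37 C, then 40 min Hoechst staining and scanning imager measurement at 405 nm excitation.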
KB-3-1 tox: KB-3-1 parental cell cytotoxicity; KB-3-1 viability, CellTiter-Glo ATP luminescence, 72 h; Potency, µM (doses to about 46.1 µM), usual class: cytotoxic; 400,000 compounds, 1.4% hits; AID 1347075; note: nearly all actives have a fitted effect of over 60% in size
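Parental KB-3-1 viability, qHTS format: 72 h compound exposure, 37 °C; CellTiter-Glo; media-only wells and DMSO plates as controls; concentration-effect fits on corrected data.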
HT1080-NT tox: kills 2HG-producing HT-1080-NT fibrosarcoma cells; HT-1080-NT fibrosarcoma viability, CellTiter-Glo ATP luminescence, 48 h; Potency, µM (highest dose often 46.1 µM), actives largely listed as cytotoxic; 360,000 compounds, 1.6% hits; AID 686970;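 note: NT is the 2HG producing partner of a matched IDH1 knockdown line; nearly all actives have a fitted effect of over 55% in size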
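Viability by CellTiter-Glo luminescence after 48 h compound exposure at 37C of HT-1080-NT cells (750/well, RPMI, 5% FBS). % activity scaled between DMSO wells and medium-only wells, then curve-fitted and categorized by curve class.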
MCF10A rereplic: DNA re-replication induction in MCF 10a cells; MCF 10A DNA re-replication, Hoechst nuclear intensity, 48 h; Potency, µM (series often up to 46.1 µM), most hits filed as activators; 350,000 compounds, 2.9% hits; AID 624296; note: nearly all actives have a fitted effect of over 50% in size
KB-V1 MDR tox: kills drug-selected multidrug resistant KB-V1 cells. 400,000 compounds, 3.4% hits. AID 1347076. Potency, µM (series often up to 46.1 µM), actives largely listed as cytotoxic. KB-V1 MDR cells viability, CellTiter-Glo, 72 h; note: nearly all actives have a fitted effect of over 60% in size
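Readout: CellTiter-Glo luminescence, 10 min after addition. Cells: KB-V1 MDR subline, 72 h at 37 degrees C with compound. Analysis: corrected, normalized data fitted to concentration-effect curves.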
Numbers stand for hits; . = inactive; ? = inconclusive; / = not tested or not shown. Only some compounds are listed: those with a hit (about 7.9% of all), similar ones and a draw of the others. Calls come from the whole dose curve; as a rule, active = well fitted curve in the direction sought with a large enough effect; inconclusive = small, poorly fitted or top-dose-only effect, or another doubt; inactive = no such curve, though single readings can be large; an effect the other way counts as inactive or inconclusive.

SMILES | HT1080 IDH1KD tx | SW480 rereplic | KB-3-1 tox | HT1080-NT tox | MCF10A rereplic | KB-V1 MDR tox
COCCCNC(=O)/C=C1\Sc2ccccc2N(Cc2ccccc2F)C1=O | . | 18.4µM | . | . | ? | .
CCCc1cc(-c2nc(N)ncc2-c2ccc3c(c2)OCCCO3)c(O)cc1OC | ? | ? | . | . | ? | 2.9µM
CC1CCCC(N2CCN(C(=O)c3ccc([N+](=O)[O-])cc3)CC2)C1 (stereo unspecified) | . | 8.2µM | . | . | ? | .
CN(CC(=O)Nc1cccc(F)c1)C(=O)c1ccc(COc2ccccc2)o1 | . | . | . | . | . | 21µM
O=[N+]([O-])c1cc2c(c([N+](=O)[O-])c1)Nc1ccccc1O2 | . | / | 23µM | ? | / | 13µM
COc1ccc(-c2ccnc(-c3ccc(O)cc3)n2)cc1 | 1.5µM | 8.2µM | 5.8µM | 4.1µM | 2.1µM | 7.3µM
CC(=O)Nc1nc2ccccc2n1CCOc1ccccc1 | . | . | ? | . | ? | .
COc1ccccc1NC(=O)N1CCC(C(=O)c2ccc(F)cc2)CC1 | . | . | . | . | . | 20.6µM
C[C@@H]1CN([C@@H](C)CO)C(=O)c2cc(NS(C)(=O)=O)ccc2O[C@H]1CN(C)Cc1ccc(Oc2ccccc2)cc1 | . | . | . | . | . | .
Cc1ccc(-n2nc(C)c3c(C)cc(=O)n(CC(=O)NCc4ccc(OC(C)C)cc4)c32)cc1 | / | / | . | / | / | .
COc1ccc(C=C2CS(=O)(=O)CC(=Cc3ccc(OC)cc3)C2=O)cc1 | 3.66µM | / | ? | ? | / | ?
O=C(NCc1ccc(Cl)cc1)c1ccc2c(c1)N(Cc1ccccc1F)C(=O)c1ccccc1S2=O (stereo unspecified) | / | / | . | / | / | ?
O=S(=O)(N/N=C/c1cn(Cc2ccccc2)c2ccccc12)c1ccccc1 | . | . | ? | . | ? | 21µM
Cc1cc(C(=O)N2CCN(c3ccccc3O)CC2)c(C)o1 | . | . | . | . | . | .
C=C1CCN([C@@H](CC(C)C)C(=O)NCCC(C)C)S(=O)(=O)c2ccccc21 | . | ? | . | . | . | .
O=C1C(c2cc(=O)c3ccccc3[nH]2)=C(O)c2ccccc21 | . | . | . | . | ? | .
CC(C)(C)c1nc(NCCN2CCOCC2)c2nnn(Cc3ccccc3Cl)c2n1 | . | . | ? | . | ? | .
O=c1n(-c2ccccc2)c(=O)n2n1CCCC2 | . | 16µM | . | . | ? | .
CN(C)CCN1CCN(C2CN(CCc3ccccc3)S(=O)(=O)C2)CC1 (stereo unspecified) | . | / | . | . | / | .
CCOCCCn1c(=N)c(C(=O)NCc2ccccc2)cc2c(=O)n3ccccc3nc21 | / | / | . | / | / | .
O=C(CSc1nc2ccccc2[nH]1)N1CCN(c2ccccc2)CC1 | . | . | . | . | . | 16.4µM
COc1cccc(C(O)c2ncc(-c3ccccc3)[nH]2)c1 (stereo unspecified) | . | / | . | . | / | .
Cc1cccc(CCn2c(=O)c3ccccc3n(CC(=O)Nc3ccccc3F)c2=O)c1 | / | / | . | / | / | .
C=CCn1c(CCNC(=O)c2cccs2)nnc1SCC(=O)c1ccc(Cl)cc1 | ? | ? | . | ? | 26µM | .
O=C(NC1CCCCCC1)c1cc(S(=O)(=O)N2CCOCC2)ccc1N1CCCCC1 | ? | . | ? | ? | . | 8.2µM
SMILES | HT1080 IDH1KD tx | SW480 rereplic | KB-3-1 tox | HT1080-NT tox | MCF10A rereplic | KB-V1 MDR tox
O=C(Nc1ccc(N2CCN(c3ncccc3C(F)(F)F)CC2)nc1)c1cccs1 | 21µM | . | 16µM | 18µM | ? | 18µM
FC(F)(F)c1cc(Cl)c2nc(-c3ccc(Cl)cc3)c(Cc3ccsc3)n2c1 | . | / | 12µM | . | / | .
Cc1ccccc1NC(=O)c1cn(-c2ccccc2)nc1-c1ccccc1 | . | . | . | . | ? | .
O=C(c1cccc(S(=O)(=O)N2CCOCC2)c1)N1CCN(Cc2ccc3c(c2)OCO3)CC1 | . | . | . | . | . | ?
COc1ccc(C2c3[nH]c4ccc(OC)cc4c3CCN2C(=O)Nc2ccccc2)cc1 (stereo unspecified) | / | / | 10µM | / | / | ?
COC(=O)c1[nH]c2ccc(C)cc2c1NC(=O)c1ccccc1[N+](=O)[O-] | . | . | . | . | ? | 16µM
CC(NC(=O)c1cc(-c2ccc(Cl)cc2)on1)c1ccccc1 (stereo unspecified) | / | / | ? | / | / | .
CN(C)S(=O)(=O)N1CCC(CO)(Cc2cccc(C(F)(F)F)c2)CC1 | . | . | . | . | . | ?
Cc1cccc(NC(=O)Cn2ncc3c4ccccc4n(Cc4ccccc4)c3c2=O)c1C | / | / | . | / | / | ?
CC(C)[C@H](NC(=O)c1ccc(C(C)(C)C)cc1)C(=O)N1CCN(Cc2ccc3c(c2)OCO3)CC1 | 18µM | ? | ? | ? | 18µM | ?
CCn1cc(C(=O)NCc2ccncc2)c(=O)c2cc(F)c(N3CCN(C(=O)c4ccco4)CC3)cc21 | . | . | . | . | ? | .
CN(Cc1cccc2cnccc12)C(=O)CCc1nnc(CCc2ccccc2)o1 | . | . | . | . | . | ?
O=S(=O)(c1ccccc1)N(C1=NCCS1)S(=O)(=O)c1ccccc1 | . | . | . | . | . | 20.6µM
Cc1cc(C)c[n+](C(C)C(=O)c2ccc(-c3ccccc3)cc2)c1 (stereo unspecified) | ? | . | 5.8µM | . | . | .
COCCNC(=O)c1c(N)n(/N=C/c2ccc(F)cc2)c2nc3ccccc3nc12 | . | 5.8µM | . | . | 2.59µM | .
O=[N+]([O-])c1nccn1CCCCCCCCCCCN1CCOCC1 | . | / | . | . | / | ?
CN=c1sc2ccccc2n1CC(O)COc1ccccc1 (stereo unspecified) | . | . | . | . | . | 15µM
O=C(Nc1ncnc2c1ncn2[C@@H]1O[C@H](/C=C/C(=O)N2CCN(c3ccc(F)cc3)CC2)[C@@H](O)[C@H]1O)c1ccccc1 | . | / | . | . | / | .
N#Cc1ccccc1Sc1ccccc1C(=O)Nc1ccc2ccccc2c1 | . | . | . | . | ? | .
COC(=O)C1CC23C=CCN4CCC5(c6ccccc6NC15C2C)C43 (stereo unspecified) | 0.73µM | 0.92µM | 1µM | 0.58µM | ? | ?
CN(C)C(CNS(=O)(=O)c1cc([N+](=O)[O-])ccc1Cl)c1ccco1 (stereo unspecified) | . | . | . | . | . | .
CC(=O)Nc1nnc(CCS(=O)(=O)c2ccc(C)cc2)s1 | . | . | . | . | . | .
COc1cccc(-c2cc(C(F)(F)F)c(C#N)c(=O)[nH]2)c1 | . | . | . | . | 18µM | .
Cc1ccccc1NC(=O)CN1C(=O)S/C(=C\c2ccc(-c3cccc(C(=O)O)c3C)o2)C1=O | . | . | . | . | . | .
O=C1c2cccc3c([N+](=O)[O-])ccc(c23)C(=O)N1O | ? | ? | . | ? | 21µM | .
